This is a sample that favours compounds with a hit; in the whole collection about 1.1% have one here.
NPSR antagonist: qHTS Assay for Antagonists of the Neuropeptide S Receptor: cAMP Signal Transduction; Q6W5P4; CHO-NPSR cells, cAMP TR-FRET, antagonist mode; Potency, µM (titrated, usually from 38.3 µM), hits mostly inhibitors; 1% of 220,000 active; AID 1461, 2008; also: nearly all actives have a fitted effect of over 50% in size
mIDH1 inhibitor: qHTS for Inhibitors of mutant isocitrate dehydrogenase 1 (IDH1): qHTS | Isocitrate dehydrogenase [NADP] cytoplasmic (Homo sapiens), O75874 | IDH1-R132H enzyme, NADPH consumption, diaphorase/resazurin fluorescence | Potency, µM (titrated, usually from 76.6 µM), most hits filed as inhibitors | 0.093% of 390,000 active; also: nearly all actives have a fitted effect of over 65% in size
Target sequence (O75874 whole entry R132H, stated change not applied): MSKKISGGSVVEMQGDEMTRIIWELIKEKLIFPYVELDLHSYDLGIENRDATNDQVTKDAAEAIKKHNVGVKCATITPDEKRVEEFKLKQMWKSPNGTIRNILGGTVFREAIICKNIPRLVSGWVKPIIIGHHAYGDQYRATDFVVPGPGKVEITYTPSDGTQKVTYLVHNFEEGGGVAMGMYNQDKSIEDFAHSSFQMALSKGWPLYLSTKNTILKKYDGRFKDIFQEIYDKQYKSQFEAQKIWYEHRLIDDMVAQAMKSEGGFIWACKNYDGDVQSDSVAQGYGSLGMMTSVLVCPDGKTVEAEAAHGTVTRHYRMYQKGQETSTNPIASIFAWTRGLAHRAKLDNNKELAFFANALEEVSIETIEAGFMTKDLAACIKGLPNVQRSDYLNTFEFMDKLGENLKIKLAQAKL
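IDH1-R132H (0.5 ug/mL) preincubated 30 min with compound, then NADPH (0.016 mM) and alpha-KG (2 mM) added; 80 min at RT, pH 7.5. Remaining NADPH coupled via diaphorase/resazurin to fluorescence (540/590 nm); concentration-response curves normalized to no-enzyme control.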
HTT cytoprotect: qHTS Multiplex Assay to Identify Dual Action Probes in a Cell Model of Huntington: Cytoprotection (ATP); PC12 HTT-Q103 induced, cytoprotection, ATP luminescence, 40 h; Potency, µM (highest dose often 56.4 µM), actives largely listed as activators; 0.14% of 230,000 active; also: nearly all actives have a fitted effect of over 45% in size
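Compounds were screened for protection of PC12 cells against cell death after tebufenozide induction (100 nM final) of mutant Huntingtin exon 1 (Q103) fused to GFP.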
A-T KAP1 phos: qHTS Assay for Identifying a Potential Treatment of Ataxia-Telangiectasia; F2112 A-T fibroblasts, KAP-1 phosphorylation AlphaLISA; neocarzinostatin DNA damage 30 min before lysis; Potency, µM (highest dose often 57.5 µM), actives largely listed as activators; 0.19% of 320,000 active; AID 485349, 2010; also: nearly all actives have a fitted effect of over 45% in size
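ATM-like activity read as KAP-1 phosphorylation via AlphaLISA donor/acceptor antibody pairs after lysis and 6 hr at 25C. Cells were ATM-null patient fibroblasts (F2112, hTERT), dosed 60 min, then exposed to the DSB inducer NCS for 30 min.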
HttQ103 aggreg: qHTS Multiplex Assay to Identify Dual Action Probes in a Cell Model of Huntington: Aggregate Formation (GFP); PC12 HttQ103-GFP aggregates, Acumen cytometry, 40 h; Potency, µM (top dose mostly 46.1 µM), actives largely listed as inhibitors; 1.1% of 220,000 active; AID 1688, 2009; also: nearly all actives have a fitted effect of over 60% in size
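PC12 cells stably carrying ecdysone-inducible HTT exon 1 Q103–GFP were induced with tebufenozide (100 nM final) and treated with library compounds in titration. GFP aggregates in lysates were counted by laser scanning cytometry.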
Numbers stand for hits; 0 = inactive; ? = inconclusive; - = not tested or not shown; [ ] = another dose, or the depositor's remark. Calls follow the shape of the dose curve; as a rule, active = well fitted curve in the direction sought with a large enough effect; inconclusive = small, poorly fitted or top-dose-only effect, or another doubt; inactive = no such curve, though single readings can be large; an effect the other way counts as inactive or inconclusive.

SMILES	NPSR antagonist	mIDH1 inhibitor	HTT cytoprotect	A-T KAP1 phos	HttQ103 aggreg
O=C(/C=C\c1ccc(O)cc1)c1ccc(O)cc1O	-	-	0[1.9 µM]	-	-
CC(C)OC(=O)NCCOC(=O)Nc1ccc(Cl)c(Cl)c1	0	0	0[10 µM]	0	7.1µM
CN=C1C=CC(=C(c2ccc(N(C)C)cc2)c2ccc(N(C)C)cc2)C=C1	-	-	0	-	8.9µM
CCO/C=C1\SC(=S)N(c2ccc(Cl)cc2)C1=O	0	0	0[10 µM]	0	0[9.22 µM]
Cc1c(CC(=O)NCCc2ccccc2F)c(=O)oc2c(C)c3occ(C(C)(C)C)c3cc12	-	0	-	-	-
O=C(COC(=O)c1cc(-c2ccc(Cl)s2)nc2ccccc12)NCc1ccco1	?	0	0	0	0
CNC(=O)c1nnsc1S(=O)c1ccc(Cl)cc1 (configuration not stated)	0	0	0	0	14µM
COc1ccc(OC)c(CNC(=O)C2CCN(S(=O)(=O)c3cn(C)cn3)CC2)c1	-	0	-	-	-
COc1c(C(=O)Nc2ccc(Cc3ccncc3)cc2)ccc2ccccc12	0	0	-	0	13µM
CCOc1ccc(NC(=O)Nc2cc(OCC(F)(F)F)cc(OCC(F)(F)F)c2)cc1	0	0	0[10 µM]	0	0
O=S(=O)(/C(=C/c1ccc(C(F)(F)F)cc1)c1nc2ccccc2[nH]1)c1ccccc1	6.3µM	0	0[1.9 µM]	32µM	?
CC(C)n1cnc2c(N(C)c3ccccc3)nc(N(CCN(C)C)Cc3ccccc3)nc21	10µM	0	0[10 µM]	0	0[9.22 µM]
CCCNC(=O)c1nnsc1S(=O)c1ccc(Cl)cc1 (configuration not stated)	0	0	0	0	11µM
CC[C@@H](C)[C@H](NC(=O)OC(C)(C)C)c1nnc(S(=O)(=O)Cc2cc(C)ccc2C)o1	10µM	0	?	0	?
O=C(Nc1ccc(Cl)c(Cl)c1)OCc1cncs1	0	0	0	0	11µM
Cc1ccc(C(=O)N2CCN(c3ccc([N+](=O)[O-])cc3-n3cccc3)CC2)cc1	10µM	0	0[10 µM]	0	0[9.22 µM]
O=C(CCCCn1c(=O)c2ccccc2n(Cc2cccc(F)c2)c1=O)NCc1ccc2c(c1)OCO2	-	0	-	-	-
Cc1ccc(C)c(-c2csc(Nc3ncccn3)n2)c1	-	0	-	3.2µM	-
CC(C)OC(=O)Nc1ccc(-c2ccc(NC(=O)OC(C)C)cc2Cl)c(Cl)c1	0	0	0[10 µM]	0	0[9.22 µM]
CC(C)(C)C(=O)NC(=S)NNC(=O)c1ccc(-c2ccccc2)cc1	0	0	?	0	8.9µM
COc1ccc(NC(=O)Cn2c(SCc3ccc(C)cc3)nc3cccnc32)c(OC)c1	-	0	-	-	-
Cc1ccc(C(=O)Nc2onc3c2CCCC3)cc1	-	0	-	-	-
Cc1cc(NC(=O)c2cc(-c3cccs3)on2)no1	0	0	0	0	7.1µM
COc1ccc(NS(=O)(=O)c2ccc(Oc3ncccn3)cc2)cc1	0	0	0	0	11µM
Cc1ccccc1Oc1nnc(-c2cccs2)c2ccccc12	?	0	0[10 µM]	0	3.5µM
SMILES	NPSR antagonist	mIDH1 inhibitor	HTT cytoprotect	A-T KAP1 phos	HttQ103 aggreg
COc1cc(C2OC(=O)c3c2ccc(OC)c3OC)ccc1O (configuration not stated)	-	-	-	0	-
CC1(c2ccccc2)CC(C)(C)N2C(=O)C3(C(C#N)=C(N)Oc4cc(O)ccc43)c3cccc1c32 (configuration not stated)	?	?	0	0	0
Cc1cc2nc(/C=C/c3cccnc3)[nH]c2cc1C	-	0	-	0	-
O=C1CCCc2nc(N3CCN(Cc4ccccc4)CC3)ncc21	0	0	0	0	11µM
CC(=O)C1=C(C)NC(SCC(=O)c2ccc(Cl)c(Cl)c2)=C(C#N)C1c1ccco1 (configuration not stated)	10µM	0	0	0	0
CCOc1cc(/C=C2/SC(=S)NC2=O)ccc1OC(=O)c1ccco1	0	0	0	0	14µM
O=C1C(c2cccc(Br)c2)N(CCc2ccccc2)C(=O)CN1C1CCCCC1 (configuration not stated)	-	0	-	-	-
Cc1cc(C)c2nc(C(F)(F)F)c(C#N)c(N)c2c1	0	0	0[10 µM]	-	5.6µM
COc1ccc2cc1Oc1ccc(cc1)CC1c3c(cc(OC)c4c3Oc3cc5c(cc3O4)CCNC5C2)CCN1C (configuration not stated)	?	0	0[10 µM]	0	4µM
CCc1nc2c(c(=O)c3ccccc3n2C)c(=O)n1C1CCCCCC1	0	0	0[10 µM]	0	0
CC(C)c1ccc(NC(=O)CSC(C)c2nc3ccccc3c(=O)[nH]2)cc1 (configuration not stated)	0	0	0[10 µM]	4µM	0[9.22 µM]
CCC(=C(c1ccc(OC)cc1)c1ccc(OC)cc1)c1cn(CC(O)CN2CCN(C)CC2)c2ccccc12 (configuration not stated)	?	0	0	0	16µM
COc1ccccc1NC(=O)C1=C(C)NC(SCC(=O)c2ccc(C)cc2)=C(C#N)C1c1ccco1 (configuration not stated)	6.3µM	-	0	0	?
Cc1cc2c3c(c1)C(C)(c1ccccc1)CC(C)(C)N3C(=O)C21C(C#N)=C(N)OC2=C1C(=O)CC(C)(C)C2 (configuration not stated)	10µM	0	0	-	0[9.22 µM]
COc1cc(NS(=O)(=O)c2ccc(NC(=S)NC(=O)/C=C/c3ccc(OC)c(OC)c3)cc2)ncn1	0	?	0[10 µM]	0	0[9.22 µM]
COc1ccc(/C=C/C(=O)NCC2COc3ccccc3O2)c(OC)c1 (configuration not stated)	0	0	0	0	0
O=S(=O)(NCCNC/C=C/c1ccc(Br)cc1)c1cccc2cnccc12	0	-	0	-	-
CC[C@@H](C)[C@H](NC(=O)OCc1ccccc1)c1nnc([C@@H](NC(=O)OCc2ccccc2)[C@@H](C)CC)o1	0	0	0[10 µM]	0	0[9.22 µM]
Cc1ccc(C(=O)CSC2=C(C#N)C(c3ccco3)C3=C(CCCC3=O)N2)cc1 (configuration not stated)	0	0	0	0	0
CCOC(=O)N1CCN(Cc2nc3cc(NC(=O)c4ccccc4Cl)ccc3n2C(C)C)CC1	-	0	-	-	-
Cc1ccc2c(Br)cc(Br)c(O)c2n1	-	-	0	-	0
Cc1ccc(N(C(=O)c2snc(C(N)=O)c2N)C(CC(C)C)C(=O)NC2CCCC2)cc1 (configuration not stated)	-	0	-	0	-
C=C1CCO[C@@]2([C@H](O)[C@@](C)(O)CO)NC(=O)[C@]1(O)NC2=O	-	-	0[10 µM]	-	-
Cc1nc(NC2CCCCC2)c2nc(-c3ccccc3)n(C(C)CN(C)C)c2n1 (configuration not stated)	-	-	0	-	-
COC(=O)CCn1nnc(-c2ccc(C)cc2)n1	0	0	0[10 µM]	0	0
Cc1ccc(C)c(N(C(=O)CCC(=O)Nc2cc(C)on2)C(C(=O)NC2CCCC2)c2ccco2)c1 (configuration not stated)	0	0	0	0	0
Cc1sc2nc(C3CCCCC3)nc(SCC(=O)N3CC(=O)Nc4ccccc43)c2c1C	0	0	0	0	0
COc1ccc(-n2c(-c3ccc(Br)cc3)c[n+]3c2CCc2ccccc2-3)cc1	0	0	0[10 µM]	0	13µM
COc1ccc(C(=O)C(CCC(CNC(C)(C)C)C(=O)c2ccc(OC)cc2)CNC(C)(C)C)cc1 (configuration not stated)	0	0	-	0	18µM
O=C(O)c1ccccc1C(=O)Nc1ccccc1	0	0	0[10 µM]	0	0
